Assay results published in PubChem BioAssay AID431 (Sanford-Burnham Center for Chemical Genomics, 2006).
The whole screen tested about 63,000 compounds, of which about 1,100 (1.7%) were called active. The sample holds actives, similar compounds and a random draw of the others, so the mix is not that of the screen.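 How the source made its calls: active means compounds whose percent cytotoxicity in the single-dose primary screen, scaled between solvent and toxic-drug controls, exceeds 50; inactive means the rest.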 Entries with a potency or affinity are not part of this list.

Test: cytotoxicity in KRAS-transformed pancreatic duct cells, primary screen, cell-based, fluorescence, HTS (AID 431);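 further: 0% = DMSO solvent wells and 100% = doxorubicin-treated wells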
Conditions: HPDE-C7K KRASV12 cells, Alamar Blue viability, 48 h; at 10 µM; stronger effect = higher value

| SMILES | cytotoxicity |
| --- | --- |
| COc1cc(S(=O)(=O)n2nnc3ccccc32)c(OC)cc1Cl | 59.1% (active) |
| CCOC(=O)c1[nH]c(C)c(C(=O)NCC2CCCO2)c1C (stereo not drawn) | 5.6% (inactive) |
| CC(C)Oc1ccc2c(=O)c(-c3ccccc3)coc2c1 | 53.7% (active) |
| c1ccc(-n2nnnc2Sc2n[nH]c(-c3ccncc3)n2)cc1 | -8.6% (inactive) |
| COC(=O)c1c(NC(=O)c2ccc(Br)s2)sc2c1CCC2 | 64.4% (active) |
| COc1ccc(CNC(=O)C(C#N)c2nc3ccccc3nc2N2CCCC2)cc1 (stereo not drawn) | -9.7% (inactive) |
| COc1ccc(N2CCN(C(=O)c3cn(C)c(=O)c4c3c3ccccc3n4C)CC2)cc1 | 10.6% (inactive) |
| c1csc(C2C3=C(Nc4ncnn42)c2ccccc2OC3)c1 (stereo not drawn) | 8.9% (inactive) |
| CCCCOc1ccc(/C(O)=C2/C(=O)C(=O)N(CCCOC)C2c2ccncc2)cc1C (stereo not drawn) | -8.2% (inactive) |
| CCOCC(=O)Nc1nc2ccc(OCC)cc2s1 | 4.3% (inactive) |
| CCC(C)C(=O)Nc1c2c(nc3c1CCC3)CCCC2 (stereo not drawn) | -5.8% (inactive) |
| Cc1nc(N2CCCC2)c2nnn(Cc3ccccc3Cl)c2n1 | -7.7% (inactive) |
| O=C(CSc1nnc(-c2ccc(O)cc2)n1Cc1ccco1)c1cccs1 | 2.5% (inactive) |
| COc1ccccc1N1CCN(CC(O)COc2c(OC)cccc2OC)CC1 (stereo not drawn) | 3.7% (inactive) |
| COc1cccc(-c2nnc3n2N=C(c2cccc(Br)c2)CS3)c1 | -14.8% (inactive) |
| CC(/C(O)=C(\C#N)c1nc2ccccc2n1C)N1C(=O)c2ccccc2C1=O (stereo not drawn) | 0.7% (inactive) |
| CCOC(=O)Cc1csc(NC(=O)CSc2ncnc3c2cnn3-c2ccc(OC)cc2)n1 | 4.2% (inactive) |
| O=c1[nH]c(Nc2ccccc2)cc2ccccc12 | 0.6% (inactive) |
| CCOc1ccccc1Oc1coc2cc(O)ccc2c1=O | -11.5% (inactive) |
| CC(=O)C1=C(O)C(=O)N(CCN2CCOCC2)C1c1ccc(N(C)C)cc1 (stereo not drawn) | -11.6% (inactive) |
| CC(=O)Nc1ccc(NC(=O)c2ccccc2F)cc1 | 8.8% (inactive) |
| O=C(COc1ccccc1)NCCSc1ccccc1 | 0% (inactive) |
| CCN1CCN(Cc2nc(N)nc(Nc3ccc(C)c(C)c3)n2)CC1 | -24.7% (inactive) |
| O=C(Cn1c(CO)nc2ccccc21)Nc1cc(C(F)(F)F)ccc1N1CCOCC1 | -13.4% (inactive) |
| O=C(O)Cn1cccc1C(=O)c1ccccc1 | -0.1% (inactive) |

| SMILES | cytotoxicity |
| --- | --- |
| CCOC(=O)c1sc(NC(=O)CSc2nc3c(cc2C#N)CCC3)c(C#N)c1C | -0.1% (inactive) |
| COc1ccc(-c2[nH]ncc2-c2cnc(C)s2)c(O)c1 | 7.2% (inactive) |
| Cn1c(CNc2ccc(Cl)cc2)nc2ccccc21 | -9.8% (inactive) |
| CC(C)OCCCN1C(=O)c2[nH]nc(-c3ccccc3O)c2C1c1cccc(Cl)c1 (stereo not drawn) | -4.9% (inactive) |
| c1ccc(CNc2nc3ccccc3[nH]2)cc1 | -13.8% (inactive) |
| CCn1c(Sc2nc(C)nc3scc(-c4cccs4)c23)n[nH]c1=O | -16.8% (inactive) |
| COc1ccc(CC(=O)N2CCN(C(=O)Cc3ccc(OC)cc3)CC2)cc1 | -6.3% (inactive) |
| O=C(CC(SCc1ccco1)c1ccc(O)cc1)c1cccs1 (stereo not drawn) | 57.7% (active) |
| Cc1[nH]c2ccc(-c3nnc(SCC(=O)c4ccc(F)cc4)o3)cc2c1C | -0.1% (inactive) |
| OC1(c2cccc(C(F)(F)F)c2)CCN(c2ncnc3c2[nH]c2ccccc23)CC1 | 124% (active) |
| COc1cc(-c2nnc(COc3ccc4ccccc4c3)o2)cc(OC)c1OC | 36.9% (inactive) |
| c1ccc(CSc2nnc(-c3c[nH]c4ccccc34)o2)cc1 | 1.1% (inactive) |
| COc1ccc(NS(=O)(=O)c2cc(C)ccc2C)cc1 | 35.3% (inactive) |
| Cc1cc(C(=O)Oc2ccccc2C(=O)O)c(C)o1 | -8% (inactive) |
| OCCN(CC(O)Cn1ccc2ccccc21)CC(O)Cn1ccc2ccccc21 (stereo not drawn) | 29.1% (inactive) |
| Cc1ccc2cc(CN(C(=O)c3ccco3)c3ccccc3)c(=O)[nH]c2c1 | -0.6% (inactive) |
| O=C(CSc1nnc(-c2ccco2)o1)N1CCOCC1 | -5.8% (inactive) |
| O=C(COn1nnc2ccc(C(F)(F)F)cc21)Nc1nnc(-c2ccccc2)o1 | 59.2% (active) |
| CSc1nc2cc(Cl)ccc2s1 | -3.5% (inactive) |
| CCCCOC(=O)c1ccc(NC(=O)c2cnccn2)cc1 | 10.3% (inactive) |
| CCOC(=O)C1CCN(Cc2ccccc2C(F)(F)F)CC1 | -13.3% (inactive) |
| CCOC(=O)CCCSc1nc2sc(C)c(C)c2c(=O)[nH]1 | 9.4% (inactive) |
| CC1=C(C(=O)OC(C)C)C(c2cccs2)N2C(=O)CCSC2=N1 (stereo not drawn) | 10.1% (inactive) |
| CN(C1CCCCC1)S(=O)(=O)c1ccc(-n2cnnn2)cc1 | -13.1% (inactive) |
| CC(=O)O[C@H]1C(=O)[C@]2(C)[C@H]([C@H](OC(=O)c3ccccc3)[C@]3(O)C[C@H](OC(=O)[C@H](O)[C@@H](NC(=O)c4ccccc4)c4ccccc4)C(C)=C1C3(C)C)[C@]1(OC(C)=O)CO[C@@H]1C[C@@H]2O | 67.2% (active) |

| SMILES | cytotoxicity |
| --- | --- |
| COc1ccc(C(=O)CN2C(=O)NC3(CCCc4ccccc43)C2=O)cc1OC (stereo not drawn) | 3.3% (inactive) |
| O=C(CSc1nnc(-c2ccccc2)o1)n1c2c(c3ccccc31)CCCC2 | 69.9% (active) |
| CCc1oc(C(=O)O)cc1CN(CC)CC | -3.6% (inactive) |
| CCOC(=O)C1C(=O)CC(C)(O)C(C(=O)OCC)C1c1ccco1 (stereo not drawn) | 1.3% (inactive) |
| CCn1c(Cc2ccc(OC)cc2)nnc1SCC(=O)Nc1nc2ccccc2s1 | -6.3% (inactive) |
| O=S(=O)(/C=C/c1ccccc1)n1cnc2ccccc21 | 40.1% (inactive) |
| Cc1ccc(N(CC(=O)Nc2ccc3c(c2)OCCO3)S(=O)(=O)c2c(C)n[nH]c2C)cc1 | 9.8% (inactive) |
| Cc1ccc(SC/C(O)=C(\C#N)c2nc3ccccc3n2C)cc1 | 20.5% (inactive) |
| COC(=O)c1c(C)[nH]c(C(=O)C(C)Sc2nnc(-c3cc(OC)c(OC)c(OC)c3)o2)c1C (stereo not drawn) | 11.4% (inactive) |
| Cc1ccc(C)c(OCC(=O)Nc2nonc2NC(=O)COc2cc(C)ccc2C)c1 | 74.3% (active) |
| COc1cccc(OCc2nc3ccccc3[nH]2)c1 | 10.6% (inactive) |
| CCOC(=O)c1c(N)sc2c(OC)c(Br)ccc12 | 58.8% (active) |
| CCc1cc(C(=O)Cc2cnn(-c3ccccc3)c2)c(O)cc1O | 6.7% (inactive) |
| O=C(c1cccnc1)N1CCC(c2nc3ccccc3[nH]2)CC1 | -11.8% (inactive) |
| COc1ccc(N=c2oc3cc(O)ccc3cc2C(=O)NCC2CCCO2)cc1 (stereo not drawn) | -0.1% (inactive) |
| Cc1oc(-c2ccc(F)cc2)cc1-c1nn2c(-c3ccco3)nnc2s1 | -11.2% (inactive) |
| CCOC(=O)C1=C(N)n2c(s/c(=C\c3cccnc3)c2=O)=C(C(=O)OCC)C1c1cccnc1 (stereo not drawn) | -18.8% (inactive) |
| COC(=O)c1ccc(Oc2cc(C)nc(SC)n2)cc1 | 53.4% (active) |
| O=C(CN(C1CCCCC1)S(=O)(=O)c1ccc(F)cc1)NC1CC1 | -2.7% (inactive) |
| CC1(C)Cc2ccccc2-c2nc(NCCO)n(-c3ccccc3)c(=O)c21 | -9.1% (inactive) |
| CCOC(=O)c1c(N)sc(C(=O)Nc2ccc3c(c2)OCO3)c1C | 19.8% (inactive) |
| COC(=O)Cn1cnc2c(C#N)c3n(c2c1=O)CCCCC3 | -14.2% (inactive) |
| O=C(Nc1ccncc1)c1ccc2c(c1)OCCO2 | -6.9% (inactive) |
| CN(C)c1ccc(-c2nn3c(-c4ccccc4Cl)nnc3s2)cc1 | 57.1% (active) |
| CCc1ccc(NC(=O)CSC2=C(C#N)C(c3ccco3)C3=C(CCCC3=O)N2)cc1 (stereo not drawn) | 8.2% (inactive) |

| SMILES | cytotoxicity |
| --- | --- |
| COc1cc(Nc2cc(C)nc3nc(C)nn23)cc(OC)c1OC | -6% (inactive) |
| COc1ccc(OC)c2c(N)c(C#N)c(C(F)(F)C(F)(F)F)nc12 | 2.9% (inactive) |
| O=S(=O)(Nc1ccc(S(=O)(=O)N2CCOCC2)cc1)c1ccccc1 | 7.6% (inactive) |
| CC(=O)Nc1cc(C(F)(F)F)ccc1N1CCOCC1 | -2.7% (inactive) |
| Cc1nnc2sc(-c3cccc(NC(=O)c4ccc(-c5cccc(Cl)c5)o4)c3)nn12 | -2.2% (inactive) |
| COc1ccc(C(=O)c2c[nH]c3ccccc23)cc1 | 15.5% (inactive) |
| O=C(Nc1ccc(-c2noc(-c3cccs3)n2)cc1)c1cccnc1 | 52.5% (active) |
| CC1(C)CC(=O)C2=C(C1)Oc1ncn(CCCn3ccnc3)c(=N)c1C2c1ccccc1 (stereo not drawn) | 9.8% (inactive) |
| CC(=O)Nc1nc(C)c(Oc2ccccc2)c(=O)[nH]1 | 6.8% (inactive) |
| CC(C)=C1C2C=CC1C(C(=O)Nc1cc(C)ccc1C)C2C(=O)O (stereo not drawn) | -14.9% (inactive) |
| O=C(Nc1ccc(C(F)(F)F)cc1Cl)c1ccc(Cn2cc(Br)cn2)o1 | 124% (active) |
| CCCOc1c(OC)cccc1C1CC(=O)Nc2cc3c(cc21)OCCO3 (stereo not drawn) | 68.7% (active) |
| COc1cc(CN2CCSCC2)cc(OC)c1OC | -7.4% (inactive) |
| COc1ccc(N(CC(=O)N2CCN(c3ccccc3)CC2)S(=O)(=O)c2c(C)noc2C)cc1 | -8.3% (inactive) |
| C=CCn1c(COc2cccc3ccc(C)nc23)nnc1SCC(=O)OC | 6.8% (inactive) |
| CCN(CC(=O)NC1CCCCC1)S(=O)(=O)c1ccc(Cl)cc1 | -13.6% (inactive) |
| CCN(CC)CCCOc1nc(C)nc2c1oc1ccccc12 | 9.8% (inactive) |
| COc1ccc(C2C(C(=O)N3CCCC3)CC(=O)N2c2ccc(OC)cc2)cc1 (stereo not drawn) | 1.8% (inactive) |
| O=S(=O)(Nc1ccc(-c2cn3ccsc3n2)cc1)c1ccc2c(c1)OCCO2 | 53.9% (active) |
| O=C(CSC1=NCCS1)NC1CCCCC1 | 3.6% (inactive) |
| O=C(CC1Sc2ccccc2NC1=O)Nc1cccc(C(=O)O)c1 (stereo not drawn) | 2.1% (inactive) |
| COc1ccc(-c2nnc3sc(-c4c(OC)cccc4OC)nn23)cc1 | 10.6% (inactive) |
| CC(=O)Oc1c(S(=O)(=O)c2ccc(C)cc2)c(C)nn1-c1ccccc1 | -4.8% (inactive) |
